From the supplement of paper PMC8728848
The sample as a whole holds a higher share of the strongest signals than the screen did.

Legend:
Assay in all cases: glycan array binding signal (z-score within array); higher = stronger binding
Details in all cases: glycan notation: IUPAC condensed, linker removed
Fuc(a1-2)Gal(b1-3)GalNAc = molecular target: Fuc(a1-2)Gal(b1-3)GalNAc
Outline: (§1)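 The binding signal is a Z-score computed within each array and averaged over linkers. Arrays of the same protein sequence at different concentrations or buffers were also averaged together. Data originate from 3228 arrays in the Consortium for Functional Glycomics database, kept only where the protein sequence was available.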

[1] = molecular target: Fuc(a1-2)Gal(b1-3)GlcNAc(b1-2)Man(a1-3)[Fuc(a1-2)Gal(b1-3)GlcNAc(b1-2)Man(a1-6)]Man(b1-4)GlcNAc(b1-4)GlcNAc
Outline: as §1

[2] = molecular target: Fuc(a1-2)Gal(b1-3)GlcNAc(b1-2)Man(a1-3)[Fuc(a1-2)Gal(b1-3)GlcNAc(b1-2)Man(a1-6)]Man(b1-4)GlcNAc(b1-4)[Fuc(a1-6)]GlcNAc
Outline: as §1

[3] = molecular target: Fuc(a1-2)Gal(b1-3)[Fuc(a1-4)]GlcNAc(b1-2)Man(a1-3)[Fuc(a1-2)Gal(b1-3)[Fuc(a1-4)]GlcNAc(b1-2)Man(a1-6)]Man(b1-4)GlcNAc(b1-4)GlcNAc
Outline: as §1

[4] = molecular target: Fuc(a1-2)Gal(b1-4)Fuc(a1-3)]GlcNAc(b1-2)Man(a1-3)[Fuc(a1-2)Gal(b1-4)[Fuc(a1-3)]GlcNAc(b1-2)Man(a1-6)]Man(b1-4)GlcNAc(b1-4)GlcNAc
Outline: as §1

[5] = molecular target: Fuc(a1-2)Gal(b1-4)[Fuc(a1-3)]GlcNAc(b1-3)GalNAc
Outline: as §1

[6] = molecular target: Fuc(a1-2)[GalNAc(a1-3)]Gal(b1-3)GalNAc(b1-3)Gal(a1-4)Gal(b1-4)Glc
Outline: as §1

[7] = molecular target: Fuc(a1-2)[GalNAc(a1-3)]Gal(b1-4)GlcNAc(b1-3)GalNAc
Outline: as §1

[8] = molecular target: Fuc(a1-2)[GalNAc(a1-3)]Gal(b1-4)[Fuc(a1-3)]GlcNAc
Outline: as §1

[9] = molecular target: Fuc(a1-3)[Gal3S(b1-4)]GlcNAc6S
Outline: as §1

[10] = molecular target: Fuc(a1-3)[GalNAc(b1-4)]GlcNAc
Outline: as §1

[11] = molecular target: Gal(a1-3)Gal(b1-4)GlcNAc(b1-2)Man
Outline: as §1

[12] = molecular target: Gal(a1-3)Gal(b1-4)GlcNAc(b1-6)GalNAc
Outline: as §1

[13] = molecular target: Gal(a1-3)[Gal(a1-4)]Gal(b1-4)GlcNAc
Outline: as §1

Gal(a1-6)Glc = molecular target: Gal(a1-6)Glc
Outline: as §1

[14] = molecular target: Gal(b1-3)GalNAc(b1-4)[Neu5Ac(a2-3)]Gal(b1-4)Glc
Outline: as §1

[15] = molecular target: Gal(b1-3)GlcNAc(b1-3)Gal(b1-4)GlcNAc(b1-2)[Gal(b1-3)GlcNAc(b1-3)Gal(b1-4)GlcNAc(b1-6)]Man(a1-6)[Gal(b1-3)GlcNAc(b1-3)Gal(b1-4)GlcNAc(b1-2)Man(a1-3)]Man(b1-4)GlcNAc(b1-4)[Fuc(a1-6)]GlcNAc
Outline: as §1

[16] = molecular target: Gal(b1-3)GlcNAc(b1-3)GalNAc
Outline: as §1

[17] = molecular target: Gal(b1-3)[Fuc(a1-4)]GlcNAc(b1-3)Gal(b1-4)GlcNAc
Outline: as §1

[18] = molecular target: Gal(b1-4)GlcNAc(b1-2)Man(a1-3)[Gal(b1-4)GlcNAc(b1-2)Man(a1-6)]Man(b1-4)GlcNAc(b1-4)GlcNAc
Outline: as §1

[19] = molecular target: Gal(b1-4)GlcNAc(b1-2)Man(a1-3)[GlcNAc(b1-2)Man(a1-6)]Man(b1-4)GlcNAc(b1-4)GlcNAc
Outline: as §1

[20] = molecular target: Gal(b1-4)GlcNAc(b1-2)Man(a1-3)[GlcNAc(b1-4)][Gal(b1-4)GlcNAc(b1-2)Man(a1-6)]Man(b1-4)GlcNAc(b1-4)GlcNAc
Outline: as §1

[21] = molecular target: Gal(b1-4)GlcNAc(b1-2)[Gal(b1-4)GlcNAc(b1-4)]Man(a1-3)[GlcNAc(b1-4)][Gal(b1-4)GlcNAc(b1-2)[Gal(b1-4)GlcNAc(b1-6)]Man(a1-6)]Man(b1-4)GlcNAc(b1-4)[Fuc(a1-6)]GlcNAc
Outline: as §1

[22] = molecular target: Gal(b1-4)GlcNAc(b1-3)Gal(b1-4)GlcNAc(b1-2)[Gal(b1-4)GlcNAc(b1-3)Gal(b1-4)GlcNAc(b1-6)]Man(a1-6)[Gal(b1-4)GlcNAc(b1-3)Gal(b1-4)GlcNAc(b1-2)Man(a1-3)]Man(b1-4)GlcNAc(b1-4)GlcNAc
Outline: as §1

[23] = molecular target: Gal(b1-4)GlcNAc(b1-3)Gal(b1-4)GlcNAc(b1-2)[Gal(b1-4)GlcNAc(b1-3)Gal(b1-4)GlcNAc(b1-6)]Man(a1-6)[Gal(b1-4)GlcNAc(b1-3)Gal(b1-4)GlcNAc(b1-2)Man(a1-3)]Man(b1-4)GlcNAc(b1-4)[Fuc(a1-6)]GlcNAc
Outline: as §1

[24] = molecular target: Gal(b1-4)GlcNAc(b1-3)Gal(b1-4)GlcNAc(b1-3)Gal(b1-4)GlcNAc(b1-3)Gal(b1-4)GlcNAc(b1-2)Man(a1-3)[Gal(b1-4)GlcNAc(b1-3)Gal(b1-4)GlcNAc(b1-3)Gal(b1-4)GlcNAc(b1-3)Gal(b1-4)GlcNAc(b1-2)Man(a1-6)]Man(b1-4)GlcNAc(b1-4)[Fuc(a1-6)]GlcNAc
Outline: as §1

[25] = molecular target: Gal(b1-4)GlcNAc(b1-3)Gal(b1-4)GlcNAc(b1-3)Gal(b1-4)GlcNAc(b1-3)Gal(b1-4)GlcNAc(b1-3)Gal(b1-4)GlcNAc(b1-2)Man(a1-3)[Gal(b1-4)GlcNAc(b1-3)Gal(b1-4)GlcNAc(b1-3)Gal(b1-4)GlcNAc(b1-3)Gal(b1-4)GlcNAc(b1-3)Gal(b1-4)GlcNAc(b1-2)Man(a1-6)]Man(b1-4)GlcNAc(b1-4)GlcNAc
Outline: as §1

B1: LlpA1 (Pseudomonas fluorescens), Q4KHC3 (protein)
chain: MGSSHHHHHHSSGLVPRGSHMAWIRYDFTDNGSSVLPARYYMAPNQYLQSPNKRFKLLFQADGNLALYDGAQLAWVADQNTPFTNVSKGNKKDPMMVFMNYGFVLDDPLRGRIWSTTPSDPTMGSREDASLRAFTQVQDDGNIVTVDTIPHWYAPNGRVFTPAVGAAMIIGGTTELVPGQFYSAGEHSLVFQGDGNLVVYGPNSSVIWATYTQNKGGVRCVMQEDGNLVIYAANNGVVWQSGTGGHPGATIRLQANGSFTIVTERPVWARFGYTPTIKPPRVFYPDHKWKTGSYTWNNVF
Question: How did the “glycan array binding signal (z-score)” value (Fuc(a1-2)Gal(b1-3)GalNAc) turn out when B1 was run?
Answer: -0.757

Question: What about the “glycan array binding signal (z-score)” value [1] of the same binder?
Answer: 3.75

Question: And the “glycan array binding signal (z-score)” value [2]?
Answer: -0.133

Question: What about the “glycan array binding signal (z-score)” value [3] of the same binder?
Answer: 3.21

Question: And the “glycan array binding signal (z-score)” value [4]?
Answer: 3.1

Question: And the “glycan array binding signal (z-score)” value [5]?
Answer: 2.56

Question: What about the “glycan array binding signal (z-score)” value [6] of the same binder?
Answer: 0.171

Question: What about the “glycan array binding signal (z-score)” value [7] of the same binder?
Answer: -0.468

Question: What about the “glycan array binding signal (z-score)” value [8] of the same binder?
Answer: 0.114

Question: What about the “glycan array binding signal (z-score)” value [9] of the same binder?
Answer: -0.653

Question: What about the “glycan array binding signal (z-score)” value [10] of the same binder?
Answer: -0.611

Question: And the “glycan array binding signal (z-score)” value [11]?
Answer: -0.521

Question: And the “glycan array binding signal (z-score)” value [12]?
Answer: 0.065

Question: And the “glycan array binding signal (z-score)” value [13]?
Answer: 2.71

Question: And the “glycan array binding signal (z-score)” value (Gal(a1-6)Glc)?
Answer: 0.047

Question: What about the “glycan array binding signal (z-score)” value [14] of the same binder?
Answer: -0.058

Question: What about the “glycan array binding signal (z-score)” value [15] of the same binder?
Answer: 0.631

Question: What about the “glycan array binding signal (z-score)” value [16] of the same binder?
Answer: -0.529

Question: What about the “glycan array binding signal (z-score)” value [17] of the same binder?
Answer: -0.53

Question: What about the “glycan array binding signal (z-score)” value [18] of the same binder?
Answer: -0.071

Question: And the “glycan array binding signal (z-score)” value [19]?
Answer: 0.504

Question: What about the “glycan array binding signal (z-score)” value [20] of the same binder?
Answer: -0.797

Question: And the “glycan array binding signal (z-score)” value [21]?
Answer: 2.29

Question: What about the “glycan array binding signal (z-score)” value [22] of the same binder?
Answer: 2.3

Question: What about the “glycan array binding signal (z-score)” value [23] of the same binder?
Answer: 1.19

Question: And the “glycan array binding signal (z-score)” value [24]?
Answer: 1.12

Question: What about the “glycan array binding signal (z-score)” value [25] of the same binder?
Answer: 2.15
